Assay results taken from PubChem BioAssay (EPA / NIEHS).
Inconclusive results are not listed. Active and inactive are the calls of the source. Rule for the calls: active = hit-call score of the fitted dose curve at least 0.9, where 1 is the maximum; inconclusive = response in the unintended direction; inactive = score below 0.9.

read-out: Cytochrome P450 3A4 (Homo sapiens) (UniProt P08684); experiment: CLD_CYP3A4_6hr: CellzDirect (CLD) Gene Expression Assay for xenobiotic metabolism (CYP3A4) at 6 hours (AID 2283680)
Description: CLD_6hr is a cell-based, multiplexed-readout assay that uses hepatocyte, a human liver primary cell, with measurements taken at 6 hours after chemical dosing in a 96-well plate.CLD_CYP3A4_6hr is one of 16 assay component(s) measured or calculated from the CLD_6hr assay. It is designed to make measurements of mRNA induction, a form of inducible reporter, as detected with chemiluminescence signals by Quantitative Nuclease Protection Assay (qNPA) technology.Data from the assay component CLD_CYP3A4_6hr was analyzed at the endpoint, CLD_CYP3A4_6hr, in the positive analysis fitting direction relative to DMSO as the negative control and baseline of activity. Using a type of inducible reporter, gain-of-signal activity can be used to understand changes in the reporter gene as they relate to the gene CYP3A4. Furthermore, this assay endpoint can be referred to as a primary readout. To generalize the intended target to other relatable targets, this assay endpoint is annotated to the cyp intended target family, where subfamily is xenobiotic metabolism.
Human hepatocyte cultures were treated daily for two consecutive days with fresh dosing solutions containing appropriate concentrations of the 320 ToxCast chemicals (chemical identities were blinded to CellzDirect and other ToxCast collaborators), vehicle control (0.2% DMSO), and positive control inducers as summarized in Table 1. Due to the large number of treatment groups and chemicals examined, the ToxCast chemicals were divided into two groups (spanning two independent cultures of hepatocytes from separate donor preparations (Hu778: ToxCast plates 1 and 2; Hu776: ToxCast plates 3 and 4). Each preparation of human hepatocyte cultures was treated with respective vehicle control, medium only control, set of six positive controls/reference chemicals for the five hepatic receptor pathways, and a subset of eight of the ToxCast chemicals (indoxacarb, pyrithiobac-sodium, norflurazon, cyhalofop-butyl, methomyl, thiram, acetochlor, and propiconazole). These replicate data, coupled with internal replicates designed within the blinded ToxCast chemical library, provided additional data to evaluate interindividual differences between hepatocyte preparations and their potential impact on chemical profiles.Cell morphology and integrity were evaluated using phase-contrast microscopy as an indicator of hepatocyte cell health (Tyson & Green, 1987). Cultures for each treatment group (i.e., media, vehicle [0.2% DMSO], positive control inducers [multiple concentrations], and the ToxCast chemicals [multiple concentrations]) were observed and cell morphology was assessed relative to vehicle control cultures at each harvest time point (0, 6, 24, or 48 h). […] Images were evaluated at the conclusion of the study to assess changes in cell integrity and account for the effects of chemical exposure on uncharacteristic changes in concentration-dependent gene expression profiles. The results from these determinations of apparent cytotoxicity were annotated (yes/no) alongside the corresponding qNPA data for reference.At the conclusion of each treatment period, hepatocyte cultures (96-well) were washed with 1 volume of HBSS, lysed by addition of 25 ul ArrayPlate lysis buffer (HTG, Tucson, AZ), and 70 ul/well of Denaturation Oil, denatured by incubation at 95C for 10 min, and frozen at approximately -70C until analysis by nuclease protection assay (qNPA) (Roberts et al., 2007). For qNPA analysis, cell lysates were thawed at 50C for approximately 30 min, qNPA probes were added, and samples were incubated at 95C for 10 min to begin the detection process by denaturing the target RNA, dissociating the duplexes and secondary structure hybridization. At the conclusion of the hybridization period, S1 nuclease reagent was added to each sample to digest all nonprotected nucleotides at 50C for 60-90 min. […]

Sequence of Cytochrome P450 3A4 (Homo sapiens) (P08684 whole entry, looked up): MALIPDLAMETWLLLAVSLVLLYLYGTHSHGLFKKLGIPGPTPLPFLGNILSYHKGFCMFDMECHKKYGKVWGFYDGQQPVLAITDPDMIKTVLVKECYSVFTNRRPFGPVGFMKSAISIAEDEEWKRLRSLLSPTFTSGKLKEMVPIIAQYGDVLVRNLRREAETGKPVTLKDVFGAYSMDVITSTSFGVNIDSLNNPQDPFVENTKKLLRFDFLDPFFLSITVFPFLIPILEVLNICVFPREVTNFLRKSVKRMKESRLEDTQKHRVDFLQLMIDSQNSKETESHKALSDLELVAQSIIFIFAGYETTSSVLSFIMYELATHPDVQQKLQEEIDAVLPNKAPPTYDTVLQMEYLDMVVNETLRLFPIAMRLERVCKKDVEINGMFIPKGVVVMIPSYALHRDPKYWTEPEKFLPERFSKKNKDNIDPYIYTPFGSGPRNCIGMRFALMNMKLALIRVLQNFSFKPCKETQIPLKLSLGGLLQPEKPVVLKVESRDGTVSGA

| SMILES | AC50 | outcome |
| --- | --- | --- |
| CCCCNC(=O)OCC#CI | 1890 nM (active) | – |
| COC(=O)C(C)Oc1ccc(Oc2ccc(Cl)cc2Cl)cc1 (stereo not drawn) | – | inactive |
| CNC(=O)ON=CC(C)(C)SC | – | inactive |
| Cc1ccc(-c2c(Cl)nc(C#N)n2S(=O)(=O)N(C)C)cc1 | 1890 nM (active) | – |
| C=CC1(C)OC(=O)N(c2cc(Cl)cc(Cl)c2)C1=O (stereo not drawn) | – | inactive |
| CNC(=S)S | – | inactive |
| C#CCOS(=O)OC1CCCCC1Oc1ccc(C(C)(C)C)cc1 (stereo not drawn) | 1890 nM (active) | – |
| COc1nc(C)nc(NC(=O)NS(=O)(=O)c2ccccc2CCC(F)(F)F)n1 | – | inactive |
| CCNc1nc(Cl)nc(NC(C)C)n1 | 20000 nM (active) | – |
| CCCN(CCC)c1c([N+](=O)[O-])cc(S(N)(=O)=O)cc1[N+](=O)[O-] | – | inactive |
| CCOC(=O)CC(SP(=S)(OC)OC)C(=O)OCC (stereo not drawn) | – | inactive |
| COc1nc(NC(C)C)nc(NC(C)C)n1 | – | inactive |
| Cc1c(F)c(F)c(COC(=O)C2C(/C=C(\Cl)C(F)(F)F)C2(C)C)c(F)c1F (stereo not drawn) | – | inactive |
| N#CC(CCc1ccc(Cl)cc1)(Cn1cncn1)c1ccccc1 (stereo not drawn) | – | inactive |
| CON(C)C(=O)Nc1ccc(Cl)c(Cl)c1 | – | inactive |
| COc1cnc(OC)n2nc(NS(=O)(=O)c3c(OCC(F)F)cccc3C(F)(F)F)nc12 | 8340 nM (active) | – |
| CCCC1COC(Cn2cncn2)(c2ccc(Cl)cc2Cl)O1 (stereo not drawn) | – | inactive |

| SMILES | AC50 | outcome |
| --- | --- | --- |
| CCON=C(CC)C1=C(O)CC(c2c(C)cc(C)cc2C)CC1=O (stereo not drawn) | – | inactive |
| COC(=O)N(OC)c1ccccc1COc1ccn(-c2ccc(Cl)cc2)n1 | – | inactive |
| COP(=S)(OC)Oc1nc(Cl)c(Cl)cc1Cl | – | inactive |
| OC(c1ccc(Cl)cc1)(c1cncnc1)c1ccccc1Cl (stereo not drawn) | – | inactive |
| COc1nc(C)nc(NC(=O)NS(=O)(=O)c2ccccc2Cl)n1 | – | inactive |
| CC(C)Oc1cc(-n2nc(C(C)(C)C)oc2=O)c(Cl)cc1Cl | 1890 nM (active) | – |
| C=CCC1=C(C)C(OC(=O)C2C(C=C(C)C)C2(C)C)CC1=O (stereo not drawn) | – | inactive |
| COP(N)(=O)SC (stereo not drawn) | – | inactive |
| CCOC(=O)C(Cl)Cc1cc(-n2nc(C)n(C(F)F)c2=O)c(F)cc1Cl (stereo not drawn) | – | inactive |
| COC(=O)C=C(C)OP(=O)(OC)OC | – | inactive |
| CC1=C(C(=O)Nc2ccccc2)SCCO1 | – | inactive |
| N#Cc1nn(-c2c(Cl)cc(C(F)(F)F)cc2Cl)c(N)c1S(=O)C(F)(F)F (stereo not drawn) | – | inactive |
| CCc1nn(C)c(C(=O)NCc2ccc(C(C)(C)C)cc2)c1Cl | – | inactive |
| CCOc1cc(Oc2ccc(C(F)(F)F)cc2Cl)ccc1[N+](=O)[O-] | 5400 nM (active) | – |
| CC(C)C1(C)N=C(c2nc3ccccc3cc2C(=O)O)NC1=O (stereo not drawn) | – | inactive |
| CCCCOC(=O)c1ccccc1C(=O)OCCCC | – | inactive |
